Molecular target: T1, Dual specificity mitogen-activated protein kinase kinase 7 (Homo sapiens) (UniProt O14733)
T1 sequence (whole entry): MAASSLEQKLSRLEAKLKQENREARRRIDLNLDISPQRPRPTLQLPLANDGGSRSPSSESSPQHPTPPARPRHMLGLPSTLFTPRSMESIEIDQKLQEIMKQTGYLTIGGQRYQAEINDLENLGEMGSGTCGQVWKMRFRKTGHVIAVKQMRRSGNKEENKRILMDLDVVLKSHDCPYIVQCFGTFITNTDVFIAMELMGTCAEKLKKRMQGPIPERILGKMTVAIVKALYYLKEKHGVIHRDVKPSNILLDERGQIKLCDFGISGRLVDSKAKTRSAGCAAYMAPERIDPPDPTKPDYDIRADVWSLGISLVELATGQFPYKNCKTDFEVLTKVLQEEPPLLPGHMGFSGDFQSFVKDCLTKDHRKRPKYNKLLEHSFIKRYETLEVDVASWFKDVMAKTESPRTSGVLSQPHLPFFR
Settings: at 1 µM

SMILES	residual activity [%]
C[S+]([O-])c1ccc(-c2nc(-c3ccc(F)cc3)c(-c3ccncc3)[nH]2)cc1 (stereo unspecified)	86
COC(=O)[C@@]1(O)C[C@H]2O[C@]1(C)n1c3ccccc3c3c4c(c5c6ccccc6n2c5c31)C(=O)NC4	7
COc1ccc2c(c1)/C(=C/c1cnc[nH]1)C(=O)N2	71
O=C1Nc2ccc3ncsc3c2/C1=C/c1c[nH]cn1	43
O=C1c2ccccc2-c2nc3nnnn3nc21	66
CCn1cnc2c(Nc3cccc(Cl)c3)nc(N[C@@H]3CCCC[C@@H]3N)nc21	86
COc1cc(OC)c(/C=C2\C(=O)Nc3ccccc32)c(OC)c1	98
COc1ccc2c(c[n+](C)c3c4cc5c(cc4ccc23)OCO5)c1OC	110
CC(C)[C@H](CO)Nc1nc(Nc2cccc(Cl)c2)c2ncn(C(C)C)c2n1	75
O=C1NC(=O)c2c1c1c3ccccc3n3c1c1c2c2ccccc2n1C1CCC3O1	100
COc1cc2ncnc(Nc3ccc(OCc4ccccc4)cc3)c2cc1OC	102
O=c1[nH]c2ccccc2n1C1CCN(Cc2ccc(-c3nc4cc5[nH]cnc5cc4nc3-c3ccccc3)cc2)CC1	112
O=[N+]([O-])/C=C/c1ccc2c(c1)OCO2	112

Molecular target: T1, Dual specificity mitogen-activated protein kinase kinase 7 (Homo sapiens)
Settings: at 10 µM

SMILES	residual activity [%]
C[S+]([O-])c1ccc(-c2nc(-c3ccc(F)cc3)c(-c3ccncc3)[nH]2)cc1 (stereo unspecified)	68
COC(=O)[C@@]1(O)C[C@H]2O[C@]1(C)n1c3ccccc3c3c4c(c5c6ccccc6n2c5c31)C(=O)NC4	0
COc1ccc2c(c1)/C(=C/c1cnc[nH]1)C(=O)N2	16
O=C1Nc2ccc3ncsc3c2/C1=C/c1c[nH]cn1	12
O=C1c2ccccc2-c2nc3nnnn3nc21	39
CCn1cnc2c(Nc3cccc(Cl)c3)nc(N[C@@H]3CCCC[C@@H]3N)nc21	91
COc1cc(OC)c(/C=C2\C(=O)Nc3ccccc32)c(OC)c1	96
COc1ccc2c(c[n+](C)c3c4cc5c(cc4ccc23)OCO5)c1OC	71
O=C1NC(=O)c2c1c1c3ccccc3n3c1c1c2c2ccccc2n1C1CCC3O1	98
COc1cc2ncnc(Nc3ccc(OCc4ccccc4)cc3)c2cc1OC	85
O=c1[nH]c2ccccc2n1C1CCN(Cc2ccc(-c3nc4cc5[nH]cnc5cc4nc3-c3ccccc3)cc2)CC1	112
CC(C)(C)c1cc(C=C(C#N)C#N)cc(Br)c1O	102
O=[N+]([O-])/C=C/c1ccc2c(c1)OCO2	84

— ChEMBL document CHEMBL2218924, “A broad activity screen in support of a chemogenomic map for kinase signalling research and drug discovery” (Biochem J, 2013)
